# In the supplement of paper PMC6522484:
# ± gives the standard deviation of the averaged measurements.
# Test system: SW480
# Assay: TCF/Wnt firefly luciferase reporter signal relative to plate median (fraction of plate median); higher = higher Wnt reporter signal
# Conditions: 5 µM; treatment time 24 h; reporter: 7TFP
# Outline: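 Luminescence, normalised well by well to the plate median, is tabulated as a mean of independent replicates. There were two replicates, run on colorectal cancer lines stably transduced with lentiviral TCF/Wnt firefly luciferase reporters and dosed with library compounds at a final 5 µM for 24 h. Readouts were firefly luciferase or CellTiterGlo on parallel plates.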
row,Compound,TCF/Wnt firefly luciferase reporter signal
1,CCOc1ccc2nc(S(N)(=O)=O)sc2c1,0.891 ± 0.091
2,C=CCCCCCCCCC(=O)O,1 ± 0.037
3,C[C@H](N)[C@H](O)c1cccc(O)c1,0.915 ± 0.0071
4,CC(=O)O[C@H]1C[C@@]2(C)[C@H](c3ccoc3)OC(=O)[C@H]3O[C@]32[C@@]2(C)C1[C@]1(C)C(C[C@H]2OC(C)=O)C(C)(C)[C@H](OC(C)=O)C[C@@H]1OC(C)=O (stereo partly drawn) [11alpha-ACETOXYKHIVORIN],1.05 ± 0.11
5,COc1cc(O)c2c(c1)C(=O)c1cc3c(c(OC)c1C2=O)[C@@H]1CCO[C@@H]1O3 [Aversin],1.02 ± 0.16
6,C[C@H]1O[C@H](O[C@H]2[C@H](O)[C@@H](O)[C@@H](O[C@H]3[C@H](O)[C@@H](O)C(O)O[C@@H]3CO)O[C@@H]2CO)[C@H](O)[C@@H](O)[C@@H]1N[C@H]1C=C(CO)[C@@H](O)[C@H](O)[C@H]1O (stereo not given in full),1.02 ± 0.014
7,COC(=O)c1c(C)cc(OC)cc1O,0.869 ± 0.08
8,Nc1[nH]cnc2ncnc1-2,1.65 ± 0.26
9,CC(C(=O)O)c1ccc(C(=O)c2cccs2)cc1 (stereo not given),0.999 ± 0.072
10,CCOc1ccc(C(=O)c2ccc(OC)c(O)c2O)cc1,1.03 ± 0.021
11,CN1C(=O)CC[C@H]1c1cccnc1,0.94 ± 0.073
12,CC1=C(/C=C/C(C)=C/C=C/C(C)=C/C=C/C=C(C)/C=C/C=C(C)/C=C/C(=O)[C@]2(C)C[C@@H](O)CC2(C)C)C(C)(C)C[C@H](O)C1,1 ± 0.051
13,C[C@@H]1NC(=O)[C@H](Cc2ccccc2)NC1=O [cyclo(alanylphenylalanyl)],1.04 ± 0.014
14,CC(C(=O)O)c1cccc(C(=O)c2ccccc2)c1 (stereo not given),1.03 ± 0.014
15,O=C(O)CN(CCN(CC(=O)O)CC(=O)O)CC(=O)O.[Na+].[Na+].[Na+],1.11 ± 0.13
16,CN1CCCN=C1COC(=O)C(O)(c1ccccc1)C1CCCCC1 (stereo not given),1.065 ± 0.0071
17,Cc1ccc(S(=O)(=O)NC(=O)NN2CCCCCC2)cc1,0.998 ± 0.031
18,CC[C@H]1C(=O)OC[C@@H]1Cc1cncn1C,0.959 ± 0.019
19,Nc1ccc(C(=O)Oc2ccccc2)c(O)c1,1.03 ± 0.035
20,CC(=O)C1=C(CO)C(=O)c2cccc(O)c2C1=O [Bhimamycin E],1.01

row,Compound,TCF/Wnt firefly luciferase reporter signal
1,O=C1NC(Cc2ccc(O)cc2)C(=O)N2CCCC12 (stereo not given) [Cyclo(tyrosylprolyl)],0.959 ± 0.028
2,COc1cccc2c1C(=O)c1c(O)c3c(c(O)c1C2=O)C[C@@](O)(C(=O)CO)C[C@@H]3O[C@H]1C[C@H](N)[C@@H](O)[C@H](C)O1,0.727 ± 0.082
3,CCCCCc1c2c(cc(O)c1C(=O)O)OC(=O)c1c(cc(OC)cc1C(=O)CCCC)O2,1.05 ± 0.16
4,CC1CCC2(OC1)OC1CC3C4CCC5C[C@@H](O)CCC5(C)C4=CCC3(C)C1[C@@H]2C (stereo partly drawn) [3beta-HYDROXYISOALLOSPIROST-9(11)-ENE],1.01 ± 0.016
5,COc1ccc2c(c1)OCC(Cc1ccc(OC)c(OC)c1)C2=O (stereo not given),1.035 ± 0.0071
6,CC(C)=CCc1c2c(c3occ(-c4ccc(O)c(O)c4)c(=O)c3c1O)C=CC(C)(C)O2,1.02 ± 0.021
7,CC(=O)Oc1cc(C)c2c(c1C(OC(C)=O)OC(C)=O)Oc1c(c(C)c(OC(C)=O)c3c1C(OC(C)=O)OC3=O)OC2=O (stereo not given),1.18 ± 0.099
8,COc1cc([C@@H]2c3cc4c(cc3[C@@H](O[C@@H]3O[C@@H]5CO[C@@H](c6cccs6)O[C@H]5[C@H](O)[C@H]3O)[C@H]3COC(=O)[C@H]23)OCO4)cc(OC)c1O,0.868
9,CC[n+]1c(-c2ccccc2)c2cc(N)ccc2c2ccc(N)cc21,1.08 ± 0.12
10,C=CCCCCCCCCCCCC(O)CC(O)COC(C)=O (stereo not given),0.962 ± 0.021
11,CN(C)CCC(c1ccc(Br)cc1)c1ccccn1 (stereo not given),1.055 ± 0.0071
12,C[C@]12CCC(=O)C=C1CC[C@@H]1[C@@H]2C(=O)C[C@@]2(C)[C@H]1CC[C@]2(O)C(=O)CO,0.761 ± 0.013
13,CC(C)(S)[C@@H](N)C(=O)O,1.16 ± 0.11
14,CO/N=C(\C(=O)N[C@@H]1C(=O)N2C(C(=O)OCOC(=O)C(C)(C)C)=C(/C=C\c3scnc3C)CS[C@H]12)c1csc(N)n1,0.854 ± 0.14
15,Nc1ccc(S(=O)(=O)Nc2ccccn2)cc1,0.915 ± 0.076
16,CCOC(=O)C1=C(C)NC(C)=C(C(=O)OC)C1c1cccc([N+](=O)[O-])c1 (stereo not given),1.01 ± 0.039
17,O=C1O[C@H]([C@@H](O)CO)C(O)=C1O,0.969 ± 0.073
18,CC1(C)CC[C@]2(C(=O)O)CC[C@]3(C)C(=CC[C@@H]4[C@@]5(C)CC[C@H](O)C(C)(C)[C@@H]5[C@H](O)C[C@]43C)[C@@H]2C1,1.04 ± 0.057
19,CC(=O)CC(c1ccccc1)c1c(O)c2ccccc2oc1=O (stereo not given),1.12 ± 0.028
20,C=CCCCCCCCCC(=O)[O-].C=CCCCCCCCCC(=O)[O-].[Zn+2],0.968 ± 0.041
